Gli-Sufu antag = Gli-Sufu pathway antagonism | Sufu-KO-LIGHT fibroblasts, Gli luciferase reporter luminescence | AID 588413 | inhibition, % at 5 µM | 340,000 compounds, 0.74% hits;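 active = inhibition above about 55%, limit read from the data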;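 note: 0% = DMSO-treated cells and 100% = wells with medium but no cells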
697 NFkB inh = inhibitors of the PMA/ionomycin-induced NF-kB reporter in 697 B cells | 697 B-cell NF-kB luciferase reporter, 16 h | inhibition, % at 4 µM | 330,000 compounds, 0.33% hits | AID 435022; in the data active = inhibition above about 35%
Jurkat NFkB inh = lowers PMA/ionomycin-induced NF-kB signal in Jurkat cells; PMA/ionomycin-induced NF-kB luciferase reporter, luminescence; inhibition, % at 4 µM; 330,000 compounds, 0.53% hits; AID 435003; in the data active = inhibition above about 50%
aSyn UTR inh = MLPCN primary screen, SNCA 5' untranslated region. alpha-synuclein 5'UTR reporter, inhibitor activity. 300,000 compounds, 0.82% hits. inhibition, % (tested at 7.5 µM); in the data active = inhibition above about 60%; inconclusive = no clear call, values can overlap the other calls;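 note: H4 neuroglioblastoma cells stably carrying SNCA 5'UTR luciferase fusion; 0% = DMSO wells and 100% = positive control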
Mdm2 MdmX PPI = human Mdm2/MdmX binding inhibition. 330,000 compounds, 3% hits. O15151+Q00987. SaOS-2 split-luciferase Mdm2/MdmX complementation, luminescence. inhibition, % at 8 µM. AID 485346;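 active = inhibition of at least 50% at 8 µM in the primary screen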
Target sequence (O15151 whole entry, looked up): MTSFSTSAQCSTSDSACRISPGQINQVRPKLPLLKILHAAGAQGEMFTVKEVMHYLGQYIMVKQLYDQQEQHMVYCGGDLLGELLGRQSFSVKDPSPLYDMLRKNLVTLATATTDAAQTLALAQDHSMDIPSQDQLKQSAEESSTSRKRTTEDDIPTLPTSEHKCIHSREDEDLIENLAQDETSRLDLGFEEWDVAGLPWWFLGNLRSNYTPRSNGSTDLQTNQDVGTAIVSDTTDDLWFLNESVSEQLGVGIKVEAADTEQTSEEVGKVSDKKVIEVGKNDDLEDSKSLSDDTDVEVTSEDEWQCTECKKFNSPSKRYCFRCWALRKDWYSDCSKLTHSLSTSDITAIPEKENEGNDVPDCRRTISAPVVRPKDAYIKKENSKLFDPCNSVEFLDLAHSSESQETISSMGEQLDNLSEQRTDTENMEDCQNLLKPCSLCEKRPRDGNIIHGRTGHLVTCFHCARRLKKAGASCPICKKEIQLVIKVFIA
Target sequence (Q00987 whole entry, looked up): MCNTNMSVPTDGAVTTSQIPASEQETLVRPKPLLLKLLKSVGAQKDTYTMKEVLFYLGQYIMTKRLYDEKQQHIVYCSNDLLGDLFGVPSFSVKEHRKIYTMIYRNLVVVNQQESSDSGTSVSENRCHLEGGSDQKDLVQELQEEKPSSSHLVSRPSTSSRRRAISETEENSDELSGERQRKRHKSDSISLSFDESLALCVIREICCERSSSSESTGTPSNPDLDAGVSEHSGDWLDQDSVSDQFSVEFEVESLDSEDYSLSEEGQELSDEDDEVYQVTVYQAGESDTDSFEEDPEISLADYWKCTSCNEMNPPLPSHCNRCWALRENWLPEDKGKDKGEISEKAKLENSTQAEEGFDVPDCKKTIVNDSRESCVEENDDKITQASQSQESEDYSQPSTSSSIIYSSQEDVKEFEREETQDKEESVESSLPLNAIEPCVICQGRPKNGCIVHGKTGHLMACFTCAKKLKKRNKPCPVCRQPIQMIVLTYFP
CSC inhib = cancer stem cell inhibition | 300,000 compounds, 1.1% hits | AID 2717 | inhibition, % at 7.5 µM | cancer stem cell-like cells viability, luminescence; in the data active = inhibition above about 75%; inconclusive = no clear call, values can overlap the other calls; tested in HMLE shEcad cells
Mdm2-MdmX conf = confirmation of human Mdm2/MdmX interaction inhibitors; shares compounds with Mdm2 MdmX PPI; Mdm2-MdmX binding, luminescent assay; inhibition, % at 8 µM; 10,000 compounds, 55% hits; AID 489028; in the data active = inhibition above about 40%
FLuc counter = inhibits full-length luciferase, flagging false Mdm2/MdmX hits; inhibition, % at 8 µM; 6,200 compounds, 77% hits; shares compounds with Mdm2 MdmX PPI; SaOS-2 full-length luciferase counterscreen, luminescence;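 active = mean inhibition at 8 µM reaching about 37%, which flags the compound as non-specific, limit read from the data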;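 note: p53-null SaOS-2 cells with luciferase driven by a doxycycline-inducible promoter; compound on cells about two nights before reading with doxycycline added after day one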
Starred values were filed as active, the others as inactive; ? = inconclusive; . = no result shown. Most compounds without a hit are left out; they make up all but 4.5% or so of the library.

SMILES	Gli-Sufu antag	697 NFkB inh	Jurkat NFkB inh	aSyn UTR inh	Mdm2 MdmX PPI	CSC inhib	Mdm2-MdmX conf	FLuc counter
CCOc1ccc(N(CC(=O)N/N=C/c2ccc(OC(C)C)cc2)S(C)(=O)=O)cc1	-15	-36	4	4	8	-1	.	.
Cc1ccc(CN(C)C(=O)CN2C(=O)NC(c3ccccc3)(c3ccccc3)C2=O)c(C)c1	-7	9	-7	.	50	11	.	.
Cc1ccc(S(=O)(=O)NC(CC(=O)NCC2CCCO2)c2ccccc2)cc1 (stereo not drawn)	2	15	-3	-6	16	-4	.	.
CCCc1cc(=O)[nH]c(SCC(=O)NC2CCCCCCC2)n1	-11	22	-9	.	25	2	.	.
CCN(CC)S(=O)(=O)c1ccc(N/N=C/c2cccnc2)nc1	-2	27	-4	8	0	8	.	.
COc1cccc(/C=N/Nc2ccc([N+](=O)[O-])cn2)c1O	-99	-94	-4	102*	93*	123*	91*	53*
COc1ccccc1N1CCN(C(=O)c2ccc3c(Cl)c4c(nc3c2)CCCC4)CC1	-9	-11	-5	-3	64*	15	20	.
O=S(=O)(Nc1cccc(-c2ccc3nncn3n2)c1)c1cccc(F)c1	0	9	1	23	9	-4	.	.
CCOC(=O)CNC(=O)c1ccc(SCC)cc1	-22	-47	-6	-91	-6	.	.	.
CC(=O)Oc1c(-c2ccc(Br)o2)oc2ccccc2c1=O	-2	2	0	-66	93*	21	41*	30
CC(C)(C)N(NC(=O)Nc1ccc(Cl)c(Cl)c1)C(=O)c1ccccc1	8	18	-4	16	86*	.	66*	43*
Oc1cccc(C2c3[nH]c4ccccc4c3CCN2Cc2ccc3c(c2)CCO3)c1 (stereo not drawn)	17	5	18	-10	58*	64	43*	53*
O=C(Nc1ccc(Cl)cc1)Nc1ccc(Cl)c(Cl)c1	-68	-99	-77	.	89*	44	90*	27
Cc1nnc(SCc2cc(=O)[nH]c(/N=C(\N)Nc3ccccc3)n2)s1	1	5	22	4	36	4	.	.
Cc1ccccc1[C@]1(C)ON(c2ccccc2C(F)(F)F)C1=O	.	16	5	.	80*	55	46*	59*
O=C(CCCCn1c(=O)c2ccccc2n(Cc2ccc(F)cc2Cl)c1=O)NCc1ccco1	3	-17	17	6	54*	13	25	.
NS(=O)(=O)c1ccc(CCNC(=O)c2ccncc2)cc1	-16	4	-25	-20	10	23	.	.
CN1CCN(c2cc(-c3cc(O)c4ncccc4c3)ccn2)CC1	25	9	14	.	60*	22	45*	20
O=[N+]([O-])c1ccc(N/N=C/c2cn(-c3ccccc3)nc2-c2ccccc2)cc1	7	23	-17	-71	57*	29	39	52*
O=C(NCc1ccccc1CN1CCCC1)C1CCN(C(=O)c2ccc(F)cc2)CC1	9	-3	-13	.	-3	.	.	.
Cc1cc(C)n(-c2nc(SCCN(C)C)c3c4c(sc3n2)COC(C)(C)C4)n1	2	-3	-28	0	54*	8	58*	53*
O=C(NCc1ccc(F)cc1)C1CCN(S(=O)(=O)c2ccc3c(c2)OCCCO3)CC1	2	25	16	19	-1	0	.	.
COc1ccc(NC(=O)/C(=C\c2ccco2)NC(=O)c2ccco2)cc1	8	9	12	3	6	-16	.	.
CC[n+]1ccc(C[n+]2ccccc2)c2ccccc21	0	.	.	.	.	-11	.	.
COc1cccc(C2NC(=S)NC(C)=C2C(=O)c2ccccc2)c1OC (stereo not drawn)	21	-18	29	16	51*	3	49*	78*
SMILES	Gli-Sufu antag	697 NFkB inh	Jurkat NFkB inh	aSyn UTR inh	Mdm2 MdmX PPI	CSC inhib	Mdm2-MdmX conf	FLuc counter
Fc1ccc(NC(=S)Nc2ccc(Cl)cc2Cl)cc1	13	-13	7	-28	10	3	.	.
Brc1ccc2[nH]c3c(N4CCc5ccccc5C4)ncnc3c2c1	72*	-35	-6	-43	69*	80*	20	.
Cc1ccc(-n2[nH]c(C)c(/C=N/NC(=O)c3ccc([N+](=O)[O-])cc3)c2=O)c(C)c1	.	2	-4	8	53*	36	9	.
CCS(=O)(=O)Nc1cccc(-c2ccc3nnc(-c4cccnc4)n3n2)c1	6	8	-13	24	19	1	.	.
CN1CCN(CCNC(=O)c2ccc3nc(-c4ccc(F)cc4)c(-c4ccc(F)cc4)nc3c2)CC1	16	-7	-18	-48	54*	-1	29	.
COc1ccc(Br)cc1/C=N/Nc1cccc(C(=O)O)c1	7	-37	-7	-76	-4	4	.	.
Cc1nc2ccc(Nc3ccncc3)cc2s1	1	9	-15	12	-5	-9	.	.
O=C(OCn1ncc(Br)c(Br)c1=O)c1ccc(F)cc1	-1	-37	27	64*	99*	-43	100*	0
Cc1ccc(C(=O)OCc2nnc(-c3ccccc3)o2)cc1S(=O)(=O)N1CCOCC1	-5	18	-11	-4	-2	-7	.	.
COc1ccc(-c2ccc3c(c2)S(=O)(=O)c2cccc(C(=O)NCCOc4ccccc4Cl)c2C3=O)cc1OC	-3	2	-9	.	95*	.	28	.
COc1ccc(N2C(=O)C(F)(F)C2c2ccc(C)cc2)cc1OC (stereo not drawn)	-5	-15	-16	20	-10	4	.	.
CN1CCN(c2ccccc2NC(=O)c2ccc(N3CCCCC3)c([N+](=O)[O-])c2)CC1	3	-6	-15	-23	-3	.	.	.
O=C(NC(NC1CCS(=O)(=O)C1)C(=O)c1cccs1)c1ccccc1 (stereo not drawn)	-19	13	-3	8	-3	-10	.	.
Cc1[nH]c2ccccc2c(=O)c1C(=O)/C=C/c1ccccc1	9	-72	29	-281	100*	61	100*	52*
CC[C@]1(C(=O)OC)[C@H]2C(=O)N(Cc3ccccc3)C(=O)[C@H]2[C@H]2CN=C(SCc3ccc(C)cc3)N21	-8	15	.	.	93*	.	88*	49*
O=S(=O)(Nc1nc2ccccc2nc1-[n+]1cccc(N=C([O-])c2ccccc2Cl)c1)c1ccccc1	.	17	12	-20	31	-9	.	.

Screening results deposited in PubChem by several laboratories.
